# From PubChem BioAssay (NCI)
# The panel holds about 83,000 compounds, 20% with a hit somewhere; the sample as a whole holds those more often.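 Single-dose data. Exposure time 48 hours. Values below 10 considered active.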 Calls of active or inactive are those of the source.
# Test system: M14 melanoma
# Assay: NCI-60 one-dose screen, 48 h (100 = growth as untreated, 0 = no growth, -100 = all killed)
# Details: 10 µM unless noted
row,SMILES,growth
1,C=C1CCC2C3(C)COC(c4cc(F)cc(F)c4)OC3CCC2(C)C1CC(O)C1=CCOC1=O (stereo unspecified),58.7% (inactive)
2,CC(=O)Nc1ccc(C(=O)NC(=S)Nc2ccc(S(N)(=O)=O)cc2)cc1,93.6% (inactive)
3,COc1cc(C2CC(c3cc(OC)c(OC)c(OC)c3)=Nc3c(N)nc(N)nc3N2)ccc1Oc1nc(NCCO)nc(N2CCOCC2)n1 (stereo unspecified),102% (inactive)
4,CN1CCc2c(sc3ncnc(N/N=C/c4ccc(Cl)cc4Cl)c23)C1,-81.4% (active)
5,O=C(COc1ccc(NC(=O)Nc2ccc(Cl)c(Cl)c2)cc1)N=Nc1c(O)[nH]c2ccc(Br)cc12,-63.8% (active)
6,Cn1cc(NC(=O)c2cc(NC(=O)c3ccc(C#Cc4ccccc4)cc3)cn2C)cc1C(=O)NCCCN1CCOCC1,-86.4% (active)
7,COCOc1cc2oc(C(=O)N[C@@H](Cc3ccccc3)C(O)C(=O)NCc3ccccc3)c(C)c(=O)c2cc1OCOC (stereo partly specified),82.9% (inactive)
8,Cc1ccc(C(=O)CSc2nc3ccc(C)cc3c(=O)n2-c2ccc(F)cc2)cc1,79.7% (inactive)
9,CN(C)CCn1c2ccccc2c2nc3ccc([N+](=O)[O-])cc3nc21,17.9% (inactive)
10,COc1cc2c(c(OC)c1OC)C(=O)CC(c1cccc(NC(=O)c3cc(NC(=O)[C@H](CO)NC(=O)OC(C)(C)C)ccc3Cl)c1)O2 (stereo partly specified),22.5% (inactive)
11,Cc1cccc(NC(=O)[C@]23CCC(C)(C)CC2C2=CCC4[C@@]5(C)C[C@@H](O)[C@H](O)[C@@](C)(CO)C5CC[C@@]4(C)[C@]2(C)CC3)c1 (stereo partly specified),36.1% (inactive)
